The values below come from PubChem BioAssay.

Assay [1] is described as follows: E. coli DRC41 culture turbidity changes, primary screen, E. coli filamentation inducer project, strain DRC41, OD650, 48 h (AID 1152).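 Further: E. coli MC1000 strain DRC41 lacking acrAB efflux pump and sulA.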 Conditions: E. coli DRC41 (acrAB sulA), higher = more signal, called active from +8 up or from −8 down.
Assay [2] is described as follows: small-molecule binders of probe aLefty1, primary screen, biochemical, small-molecule microarray, 635/667 nm fluorescence (AID 1153).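 Further: score merges spot fluorescence with signal-to-noise ratio from the scanned slide images.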 The conditions noted are these: higher = more signal.
A short description of assay [3]: PSAC antagonists in infected red cells, primary screen, cell-based, P. falciparum Indochina, OD700, 1 h (AID 1154). Conditions: P. falciparum Indochina infected RBC osmotic lysis, higher = more signal, called active from +8 up or from −8 down.
Assay [4] is described as follows: PSAC antagonists in infected red cells, primary screen, cell-based, P. falciparum Indochina, OD700, 2 h (AID 1155).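 Further: lysis reports solute entry through the parasite surface anion channel PSAC; channel blockers reduce lysis of infected cells.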 The conditions noted are these: P. falciparum Indochina infected erythrocytes, osmotic lysis OD700; higher = more signal, called active from +8 up or from −8 down.
The nature of assay [5]: osmotic lysis modulators in infected erythrocytes, primary screen, PSAC antagonist project, cell-based, P. falciparum Indochina, OD700, 3 h (AID 1156). Conditions: higher = more signal, called active from +8 up or from −8 down.
A short description of assay [6]: PSAC antagonists in infected red cells, primary screen, cell-based, P. falciparum Indochina, OD700, 18 h (AID 1157). The conditions noted are these: P. falciparum Indochina infected erythrocytes, osmotic lysis OD700, 18 h; higher = more signal, called active from +8 up or from −8 down.
Assay [7] in a line: modulators of S6 phosphorylation in cells, primary screen, cell-based, A549, cytoblot, luminescence, serum-stimulated (AID 1158).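 Further: serum-stimulated A549 lung adenocarcinoma cells; signal is phosphorylated S6 detected by cytoblot immunostaining with HRP secondary.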 The conditions noted are these: A549 phospho-S6 cytoblot, 5 h, higher = more signal.
The target in assay [8] is NADPH oxidase 2 (Homo sapiens) (UniProt P04839). Kind of assay: NOX2-dependent H2O2 signal modulators, primary screen, NOX inhibitor project, cell-based, HEK293-NOX2, PMA-stimulated, Amplex Red fluorescence (AID 1159). Further: test concentration not given here. Conditions: 45 min, higher = more signal, called active from +8 up or from −8 down.
For assay [9], the target named is NADPH oxidase 4 (Homo sapiens) (UniProt Q9NPH5). Kind of assay: NOX4-dependent H2O2 signal modulators, primary screen, NOX inhibitor project, cell-based, HEK293-NOX4, tetracycline-induced, Amplex Red fluorescence (AID 1160). Conditions: 45 min, higher = more signal, called active from +8 up or from −8 down.
The target in assay [10] is NADPH oxidase 5 (Homo sapiens) (UniProt Q96PH1). Kind of assay: NOX5-dependent H2O2 signal modulators, primary screen, NOX inhibitor project, cell-based, HEK293-NOX5, Amplex Red fluorescence (AID 1161). The conditions noted are these: HEK293-NOX5, ionomycin, 45 min, higher = more signal.
Assay [11] is described as follows: A549 cell viability effects, profiling panel, calcein-AM fluorescence, 48 h, basal (AID 1162). Further: test concentration not given here. The conditions noted are these: higher = more signal.
Assay [12] is described as follows: adipocyte viability effects, profiling panel, cell-based, 3T3-L1 adipocytes, calcein-AM fluorescence, 48 h, basal (AID 1163). Further: test concentration not given here. Conditions: 3T3-L1 adipocytes viability, higher = more signal.
Assay [13] can be described thus: HepG2 cell viability effects, profiling panel, calcein-AM fluorescence, 48 h, basal (AID 1164). Further: test concentration not given here. The conditions noted are these: higher = more signal.
The nature of assay [14]: MM1S cell viability effects, profiling panel, calcein-AM fluorescence, 48 h, basal (AID 1165).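 Further: viability of MM1S multiple myeloma cells under basal unstimulated conditions; test concentration not given here.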 The conditions noted are these: higher = more signal.
The nature of assay [15]: basal RPMI8226 viability, no added stimulus, profiling panel, cell-based, calcein-AM fluorescence, 48 h, PK04 Diversity Set (AID 1166).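 Further: cells grown under basal conditions without added stimulus; test concentration not given here.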 The conditions noted are these: RPMI8226 myeloma viability, higher = more signal.
Assay [16] is described as follows: basal HepG2 mitochondrial membrane potential changes, profiling panel, cell-based, JC-1 fluorescence, 24 h, 100 nL compound (AID 1167). Further: test concentration not given here. Conditions: higher = more signal.
The nature of assay [17]: basal 3T3-L1 adipocyte mitochondrial potential changes, profiling panel, cell-based, JC-1 fluorescence, 3T3-L1 adipocytes, 24 h, 100 nL compound (AID 1168). Further: test concentration not given here. The conditions noted are these: JC-1 mitochondrial fluorescence, higher = more signal, called active from +8 up or from −8 down.
Assay [18] is described as follows: basal RPMI8226 mitochondrial membrane potential changes, profiling panel, cell-based, JC-1 fluorescence, 24 h, 100 nL compound (AID 1169). Further: test concentration not given here. Conditions: RPMI8226 myeloma, JC-1 mitochondrial potential fluorescence, higher = more signal.
Assay [19] is described as follows: basal MM1S mitochondrial membrane potential changes, profiling panel, cell-based, JC-1 fluorescence, 24 h, 100 nL compound (AID 1170). Further: test concentration not given here. Conditions: higher = more signal.
Assay [20] is described as follows: A549 lung cancer cell viability effects, profiling panel, resazurin fluorescence, 24 h, PK04 Diversity Set (AID 1171). Further: test concentration not given here. Conditions: higher = more signal, called active from +8 up or from −8 down. On the technique in general: Resazurin is reduced to fluorescent resorufin, in cell work by metabolically active cells.

The structures appear in SMILES notation. Active and inactive are the calls of the source.

NADPH oxidase 4 (Homo sapiens), sequence (Q9NPH5 whole entry, looked up): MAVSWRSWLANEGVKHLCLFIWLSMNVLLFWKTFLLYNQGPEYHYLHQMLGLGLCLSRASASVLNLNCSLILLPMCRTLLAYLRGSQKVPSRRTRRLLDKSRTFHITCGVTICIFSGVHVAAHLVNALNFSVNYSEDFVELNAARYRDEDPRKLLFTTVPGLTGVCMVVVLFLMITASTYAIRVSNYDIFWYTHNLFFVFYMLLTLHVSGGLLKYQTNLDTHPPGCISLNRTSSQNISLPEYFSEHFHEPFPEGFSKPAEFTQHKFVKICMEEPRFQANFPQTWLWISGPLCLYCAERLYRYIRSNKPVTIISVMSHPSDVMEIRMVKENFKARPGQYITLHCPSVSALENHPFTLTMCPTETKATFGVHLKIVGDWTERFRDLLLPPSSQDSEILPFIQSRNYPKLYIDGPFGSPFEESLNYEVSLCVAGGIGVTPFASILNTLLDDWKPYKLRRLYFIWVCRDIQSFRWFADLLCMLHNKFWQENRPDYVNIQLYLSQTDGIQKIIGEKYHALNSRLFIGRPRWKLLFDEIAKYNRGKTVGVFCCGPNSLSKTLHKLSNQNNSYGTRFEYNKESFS
NADPH oxidase 2 (Homo sapiens), sequence (P04839 whole entry, looked up): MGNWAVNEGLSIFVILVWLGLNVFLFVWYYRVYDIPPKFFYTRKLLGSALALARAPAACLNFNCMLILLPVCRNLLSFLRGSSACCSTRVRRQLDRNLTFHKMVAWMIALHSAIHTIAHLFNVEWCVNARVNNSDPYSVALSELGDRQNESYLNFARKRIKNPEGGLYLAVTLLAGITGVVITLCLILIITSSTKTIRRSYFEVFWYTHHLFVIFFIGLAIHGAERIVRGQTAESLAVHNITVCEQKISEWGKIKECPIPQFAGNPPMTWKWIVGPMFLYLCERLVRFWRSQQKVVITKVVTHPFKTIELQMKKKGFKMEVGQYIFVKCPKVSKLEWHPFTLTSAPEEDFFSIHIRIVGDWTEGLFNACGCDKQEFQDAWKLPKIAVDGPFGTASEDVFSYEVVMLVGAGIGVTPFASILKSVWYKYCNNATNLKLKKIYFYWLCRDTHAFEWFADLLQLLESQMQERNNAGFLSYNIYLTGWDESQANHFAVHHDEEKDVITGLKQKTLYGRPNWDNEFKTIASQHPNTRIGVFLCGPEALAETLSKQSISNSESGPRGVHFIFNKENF
NADPH oxidase 5 (Homo sapiens), sequence (Q96PH1 whole entry, looked up): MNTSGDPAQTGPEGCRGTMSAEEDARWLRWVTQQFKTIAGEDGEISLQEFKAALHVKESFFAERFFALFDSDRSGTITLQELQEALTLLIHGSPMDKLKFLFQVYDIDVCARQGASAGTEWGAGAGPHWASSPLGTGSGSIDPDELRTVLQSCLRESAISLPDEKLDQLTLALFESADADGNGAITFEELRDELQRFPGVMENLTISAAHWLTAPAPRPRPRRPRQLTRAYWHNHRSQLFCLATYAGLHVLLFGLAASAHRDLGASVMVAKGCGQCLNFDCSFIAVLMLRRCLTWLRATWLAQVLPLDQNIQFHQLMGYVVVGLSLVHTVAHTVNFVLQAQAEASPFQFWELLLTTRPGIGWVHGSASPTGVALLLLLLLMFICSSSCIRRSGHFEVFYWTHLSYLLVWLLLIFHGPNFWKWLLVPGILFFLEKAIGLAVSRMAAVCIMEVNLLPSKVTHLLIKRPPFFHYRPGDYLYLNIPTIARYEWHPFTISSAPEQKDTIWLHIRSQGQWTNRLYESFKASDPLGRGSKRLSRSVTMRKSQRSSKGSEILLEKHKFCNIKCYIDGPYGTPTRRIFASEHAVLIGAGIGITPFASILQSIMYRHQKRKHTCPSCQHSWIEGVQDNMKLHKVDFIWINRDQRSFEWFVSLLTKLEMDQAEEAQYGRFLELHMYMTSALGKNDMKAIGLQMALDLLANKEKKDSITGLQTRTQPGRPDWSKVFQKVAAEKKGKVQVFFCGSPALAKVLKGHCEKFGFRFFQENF

Turning to `CN(C)CCCNC(=O)[C@@]1(C)c2ccccc2C(=O)N(Cc2cc(F)cc(C(F)(F)F)c2)[C@H]1c1ccc(CO)cc1`, the z-score was -0.0995 (inactive) in [1]; 2.41 (inactive) in [3]; 0.159 (inactive) in assay [4]; 1.32 (inactive) in assay [5]; -0.0617 (inactive) in assay [6]; -0.0103 in assay [7]. In addition, the z-score was -0.655 (inactive) in assay [8]; 0.835 (inactive) in assay [9]; 0.463 in assay [10]; 1.04 in assay [11]; -0.0121 in assay [12]; -0.746 in [13]. Also, the z-score is -1.29 in assay [14]; -0.167 in [15]; 0.845 in assay [16]; 0.235 (inactive) in assay [17]; 0.521 in assay [18]; -0.496 in assay [19]. Also, in assay [20], the z-score is 0.896 (inactive). Also, the composite z-score in assay [2] was 0.0391.
As to `COCCOC(=O)N1C(=O)[C@@]2(c3cc(C#CCCO)ccc31)[C@H](C(=O)N1CCc3cc(OC)c(OC)cc3C1)[C@H]1C(=O)O[C@H](c3ccccc3)[C@H](c3ccccc3)N1[C@@H]2c1ccc(O)cc1`, the z-score was 0.38 (inactive) in [1]; 1.49 (inactive) in assay [3]; 0.349 (inactive) in [4]; 0.262 (inactive) in [5]; 0.222 (inactive) in assay [6]; 0.113 in [7]. Further, the z-score in assay [8] was 1.26 (inactive); in assay [9] it was 0.706 (inactive); in assay [10], 1.29; in [11], -0.235; in [12], 0.0133; in assay [13], 2.58. Also, the z-score in assay [14] is 0.587; in [15], 0.245; in assay [16], -0.404; in assay [17], 0.0353 (inactive); in assay [18], -0.385; in [19], -0.546. Besides, in assay [20], the z-score is -0.689 (inactive). Further, the composite z-score in [2] came out at 0.88.
On to `COCCOC(=O)N1C(=O)[C@@]2(c3cc(C#Cc4ccc(OC)cc4)ccc31)[C@H](c1ccc(O)cc1)N1[C@H](c3ccccc3)[C@H](c3ccccc3)OC(=O)[C@H]1[C@@H]2C(=O)NC[C@H](O)c1ccccc1`, for which the z-score in assay [1] was 0.72 (inactive); in assay [3], 3.44 (inactive); in assay [4] it was 0.973 (inactive); in assay [5] it was 0.38 (inactive); in assay [6], 0.532 (inactive); in assay [7], 0.264. The z-score in [8] was 1.07 (inactive); in assay [9] it was -1.05 (inactive); in assay [10] it was 1.1; in assay [11] it was -0.828; in assay [12], 1.44; in assay [13], -0.55. Besides, the z-score in assay [14] is -1; in assay [15] it was -2.16; in assay [16], -1.99; in assay [17], 2.46 (inactive); in assay [18], -0.653; in assay [19] it was -0.524. Moreover, the z-score in assay [20] was 0.123 (inactive). This compound showed a composite z-score in [2] of 0.176.
With `CCCCN1CC=CC23O[C@@H]4C=CCOC(=O)[C@@H]4[C@H]2C(=O)N(CCCCCO)[C@@H]3C1=O` (stereo not given in full), the z-score in [1] was 0.504 (inactive); in [3] it was 1.25 (inactive); in assay [4] it was 0.882 (inactive); in assay [5], 1.22 (inactive); in assay [6], 0.529 (inactive); in assay [7], 0.0401. Also, the z-score is 0.872 (inactive) in assay [8]; 0.381 (inactive) in assay [9]; 1.37 in assay [10]; -0.503 in assay [11]; -0.122 in assay [12]; -0.781 in assay [13]. Further, the z-score in assay [14] was 0.276; in assay [15], 0.778; in assay [16], -0.235; in assay [17] it was 0.17 (inactive); in [18], -0.0189; in assay [19], -0.0548. The z-score in assay [20] is -0.508 (inactive). The composite z-score in assay [2] was 0.749.
For `[N-]=[N+]=Nc1ccccc1C[C@]1(C(N)=O)N=C(c2ccc(OCCCO)cc2)O[C@H]1c1ccccc1`, the z-score in assay [1] is -0.444 (inactive); in assay [3] it was 19.8 (active); in [4], 3.47 (inactive); in [5], 1.84 (inactive); in assay [6], 0.936 (inactive); in assay [7], 0.176. Moreover, the z-score in assay [8] was 0.631 (inactive); in assay [9], 0.247 (inactive); in assay [10], -1.32; in assay [11] it was 0.0914; in assay [12], 0.124; in assay [13] it was -0.0857. For the same compound, the z-score was -1.9 in [14]; -0.495 in assay [15]; -0.543 in [16]; -0.387 (inactive) in assay [17]; -0.265 in assay [18]; -0.0874 in [19]. In addition, the z-score in assay [20] is 0.453 (inactive). In assay [2], this compound came in with a composite z-score of 0.228.
Consider `C=CCN(Cc1ccccc1)C(=O)C(c1cccs1)N(CCOCCO)C(=O)/C=C\C(=O)O` (stereo not given), for which the z-score in assay [1] was 2.73 (inactive); in assay [3], 2.39 (inactive); in assay [4], -0.398 (inactive); in assay [5], 0.213 (inactive); in assay [6] it was -0.281 (inactive); in assay [7], 3.21. Further, the z-score in assay [8] was -0.00856 (inactive); in [9], -0.515 (inactive); in assay [10], -0.659; in assay [11], 0.902; in [12], 0.345; in assay [13] it was 0.849. Besides, the z-score in [14] is 1.62; in assay [15], 1; in [16], -0.138; in assay [17], 0.0415 (inactive); in [18] it was 0.158; in [19], -1.37. The z-score in [20] is -0.221 (inactive). Further, in assay [2], the composite z-score is -0.191.
`CC(C)C(=C=CC[C@@H](O)c1ccccc1OCCO)CCO`: the z-score is 0.351 (inactive) in [1]; 1.95 (inactive) in assay [3]; 0.63 (inactive) in assay [4]; -1.33 (inactive) in assay [5]; 0.428 (inactive) in assay [6]; 0.278 in [7]. The z-score in [8] was 0.729 (inactive); in [9], 0.147 (inactive); in assay [10], -2.06; in [11] it was 0.855; in [12], -1.23; in assay [13], -0.902. Moreover, the z-score in assay [14] is -0.314; in assay [15], 0.168; in [16], -1.03; in assay [17], 0.235 (inactive); in assay [18], 0.719; in assay [19], -0.0293. Also, the z-score in [20] is 0.215 (inactive). This compound also gave a composite z-score in [2] of -0.0501.
As to `CCOC(=O)C[C@H]1[C@H](OC(=O)Cc2ccc3c(c2)OCO3)[C@@H](NC(=O)c2ccc3ccccc3c2)c2cc(OCCCO)ccc2N1C(=O)c1ccccc1`, the z-score is 1.87 (inactive) in [1]; 4.03 (inactive) in assay [3]; 0.522 (inactive) in [4]; -0.552 (inactive) in [5]; 0.26 (inactive) in assay [6]; 0.0043 in assay [7]. The z-score was -0.363 (inactive) in assay [8]; 0.321 (inactive) in assay [9]; -2.56 in assay [10]; 1.38 in assay [11]; -0.377 in assay [12]; 0.778 in [13]. In addition, the z-score in [14] is -0.41; in [15] it was -0.377; in [16], 1.27; in [17], 1.14 (inactive); in assay [18] it was 0.621; in [19], -0.334. In addition, the z-score in [20] was 0.859 (inactive). In addition, the composite z-score in assay [2] was found to be 0.0479.
Turning to `O=C1c2ccccc2[C@](Cc2ccccc2I)(C(=O)NC2CC2)[C@H](c2ccc(CO)cc2)N1C1CCCCC1`, the z-score in assay [1] is 0.0304 (inactive); in [3] it was 22.5 (active); in assay [4], 5.2 (inactive); in assay [5], 3.82 (inactive); in [6] it was 1.36 (inactive); in [7] it was -0.471. Also, the z-score was 0.478 (inactive) in assay [8]; 1.06 (inactive) in [9]; 2.45 in assay [10]; 0.818 in [11]; 0.835 in assay [12]; 0.677 in assay [13]. Also, the z-score was -1.02 in assay [14]; -1.98 in assay [15]; 2.11 in assay [16]; 0.252 (inactive) in [17]; -0.482 in [18]; -0.299 in [19]. The z-score in assay [20] was 0.91 (inactive). The composite z-score in assay [2] was 0.166.
